Sampled rows, rich in hits. Any-hit rate of the full collection: about 28%.
CD11b adhes enh: increases human CD11b/CD18 adhesion to fibrinogen; activation, % at 10 µM; AID 1499; 93,000 tested, 0.07% active; P05107+P11215; K562 CD11b/CD18 adhesion to fibrinogen, ATPlite luminescence;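 active = 10 µM primary screen giving 50% or more activity, confirmed by 40% or more on retest at that dose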
CD11b adhes inh: CD11b/CD18-fibrinogen binding inhibition | 93,000 tested, 0.54% active | K562 CD11b/CD18 adhesion to fibrinogen, ATPlite luminescence; Mn2+ added to activate the integrin | AID 1497 | inhibition, % at 10 µM | P05107+P11215;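 active = primary inhibition of 50% or more at 10 µM, then 40% or more on retest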
CYP2C9 act: increases human cytochrome P450 2C9 activity | P11712 | recombinant CYP2C9, luciferin-H conversion, luminescence; hits give high values; factor 1 = untreated enzyme, 0 = blocked | activation factor at 5 µM | 96,000 tested, 1.4% active;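 active = activation factor of 2 or more for CYP2C9 at a 5 µM dose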;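 also: 0 = sulfaphenazole-blocked wells and 1 = vehicle-only wells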
CYP2C19 activ: activators of human cytochrome P450 2C19; P33261; recombinant CYP2C19, luciferin-H EGE luminescence; hits give high values; 0 = fully inhibited enzyme, 1 = untreated enzyme; 96,000 tested, under 10 active; activation factor at 5 µM;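 active = activation factor of at least 2 at 5 µM in the primary screen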;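 also: 0 = wells with 2.5 mM tranylcypromine and 1 = vehicle-only wells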
CYP2C19 inh: human CYP2C19 inhibition; CYP2C19 Supersomes, luciferin-H EGE luminescence, 30 min; inhibition, % at 5 µM; 96,000 tested, 21% active; AID 778;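 active = CYP2C19 inhibition above a set limit at 5 µM in the primary screen, cut at about 50% in these data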;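 also: plate controls were negative control wells for no effect and 2.5 mM tranylcypromine positive control for full effect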
CYP2C9 inh: human CYP2C9 inhibition | CYP2C9 Supersomes, luciferin-H conversion, luminescence | 96,000 tested, 20% active | inhibition, % at 5 µM | AID 777;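 active = blocking of liver enzyme CYP2C9 beyond about 50% at 5 µM, limit read from the data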
* = called active by the depositor; / = no result shown.

SMILES	CD11b adhes enh	CD11b adhes inh	CYP2C9 act	CYP2C19 activ	CYP2C19 inh	CYP2C9 inh
O=C(O)CCCSCC(=O)Nc1ccccc1	-3	8	1.2	1	2	-17
COc1ccc(S(=O)(=O)n2nc(-c3ccc(Cl)cc3)cc2N)cc1OC	-2	-16	0.2	0.2	83*	80*
Cc1cccc(N2CCN(c3cccc(C)c3)C2c2cccnc2)c1	0	19	0.8	0.5	47	21
CCOC(=O)Cc1csc(SCC(=O)Nc2cc(Cl)ccc2Oc2ccccc2)n1	-3	74	0.1	0.1	91*	94*
O=c1cc(CSc2ccc(Cl)cc2)nc(N2CCCCC2)[nH]1	0	-3	0.7	1	5	34
CCSc1nnc(NC(=O)CN(C)S(=O)(=O)c2ccc(F)cc2)s1	-4	10	0.2	0.2	81*	75*
CCOC(=O)c1ccc(NC(=O)C(CC)(CC)C(=O)OCC)cc1	3	-12	0.4	0.2	77*	65*
Cc1ccc(CN2C(=O)CCC2C(=O)NCc2ccco2)cc1 (configuration not stated)	/	/	1	0.8	18	2
CN1C=CC=C/C1=C(\C#N)c1nc2ccccc2[nH]1	-6	-7	1.1	1	-1	-6
CCCN(C(=O)Cn1ncc2c(=O)oc3ccccc3c21)c1cccc(C)c1	-3	4	0.4	0.6	36	60*
CCOC(=O)N1CCN(S(=O)(=O)c2cccc3ccc(C)nc23)CC1	6	-12	1.7	0.3	66*	-69
O=C(CC1Nc2ccccc2NC1=O)NCc1cccnc1 (configuration not stated)	-2	-12	0.8	0.9	5	17
Cc1nc(SCn2nnc3ccccc3c2=O)c2c(C)c(C)sc2n1	-1	0	0.8	0.7	26	25
CCn1cc(Br)c(C(=O)Nc2cccc(SC)c2)n1	-3	0	0.6	0.2	81*	38
Cc1ccccc1CN(c1ccc(C(=O)Nc2cccnc2)cc1)S(C)(=O)=O	0	-29	0	0	98*	96*
CCOc1ccccc1N1C(=O)CC(Sc2ncccc2C(=O)O)C1=O (configuration not stated)	-2	-9	1.3	1.2	-18	-30
Cc1ccc(-c2nnc3n2N=C(c2ccccc2)CS3)cc1	-2	0	1.1	1.2	-15	-5
CCCCNC(=O)c1onc(CSc2ccccc2C)c1C(=O)O	/	/	0.4	1	0	59*
CCOC(=O)Cc1csc(NC(=O)c2csc3c2CCCC3)n1	-3	8	0.3	0.4	65*	75*
N#Cc1c(N2CCOCC2)nc(-c2ccco2)c2c1CCCC2	-1	-8	0.3	0.8	21	67*
NC(=O)CSc1nc2scc(-c3ccc(Cl)cc3)c2c(=O)n1Cc1ccccc1	-5	-20	/	/	/	/
COc1ccc(C)cc1S(=O)(=O)N1CCC(C(=O)NCCC2=CCCCC2)CC1	-3	-1	3.1*	0.6	36	-212
COc1cccc(-c2nnc3sc(-c4ccc(Cl)cc4)nn23)c1	-4	10	0.3	0.6	36	66*
CC1CN(c2oc(Cc3cccc4ccccc34)nc2C#N)CC(C)O1 (configuration not stated)	1	-6	0.4	0.4	64*	60*
Cc1c(C(=O)N2CCCC2)sc(NC(=O)c2cccc(Cl)c2)c1C#N	-3	17	0.7	1.1	-12	31
SMILES	CD11b adhes enh	CD11b adhes inh	CYP2C9 act	CYP2C19 activ	CYP2C19 inh	CYP2C9 inh
CCOc1ccccc1NC(=O)Cn1nnc(-c2ccc(OCC)c(OCC)c2)n1	0	-5	0.2	0.1	89*	85*
CCCCNS(=O)(=O)c1cccc(S(=O)(=O)N2CCCC2)c1	1	-7	0.6	0.7	32	38
COC(=O)/C(=C/c1ccc(F)cc1)NC(C)=O	-4	-17	/	/	/	/
O=C1CCCC2=C1C(Cc1ccccc1)C1=C(CCCC1=O)O2	-6	-9	0.8	0.2	82*	23
O=C(NCc1ccc2c(c1)OCO2)C1CCN(Cc2cnn(-c3ccccc3)c2-n2cccc2)CC1	-1	14	0.5	0.7	33	51*
CCOC(=O)N1CCN(C(=O)C2CCN(S(=O)(=O)c3cc(Cl)ccc3Cl)CC2)CC1	-2	7	2.4*	0.5	51*	-143
C=CCSc1nc2nc(C)cc(C)n2n1	6	-20	1.2	1.1	-7	-21
CCC(=O)N1CCN(c2ccc(NC(=O)c3cc4ccccc4o3)cc2Cl)CC1	-1	17	0.5	0.6	36	50*
CCOP(=O)(OCC)c1nc(/C=C/c2ccccc2)oc1NCc1ccc(OC)cc1	7	-34	0.2	0	98*	78*
CC(C)(C)C(=O)NNC(=O)CCCOc1ccc(Cl)cc1Cl	/	/	1.3	0.8	23	-27
Nc1ccc(C(=O)OCc2nc3ccccc3[nH]2)cc1	1	-6	0.9	0.2	81*	9
COc1cccc(-c2csc(NC(C)=O)n2)c1	-2	-56	0.8	0.7	27	24
CCNC(=S)NNC(=O)c1cc(C)nc2ccccc12	2	7	/	/	/	/
COc1ccccc1CNC(=O)CN(c1ccc(C)cc1)S(=O)(=O)c1c(C)n[nH]c1C	-3	-11	0.3	0.3	67*	67*
C/C(CC1(O)C(=O)N(Cc2ccccc2)c2ccccc21)=N\O (configuration not stated)	-4	-17	0.9	0.5	50*	8
Cc1onc(-c2ccccc2Cl)c1C(=O)OCC(=O)c1ccc2c(c1)OCCO2	-4	21	0.5	0.4	55*	47
COc1ccc(C2=NOC3(CC(=O)N(c4ccc5ccccc5c4)C3=O)C2)c(OC)c1 (configuration not stated)	-4	0	0.9	1	-2	5
Cc1ccccc1Nc1nc(N)nc(CSc2nc3ccccc3c(=O)n2C)n1	-1	10	0.2	0.3	68*	82*
Cc1ccc(C(c2nnnn2C(C)(C)C)N(Cc2ccco2)Cc2cccs2)cc1 (configuration not stated)	0	0	0.2	0.8	24	76*
S=c1nc(-c2ccccc2)n(CCCn2ccnc2)c2c1CCCC2	-6	10	0.9	1.1	-9	7
COc1ccccc1C1C(C(=O)c2cc3ccccc3o2)=C(O)C(=O)N1CCN1CCOCC1 (configuration not stated)	-2	-26	1.2	1.2	-16	-20
CC1(C)C(=O)Nc2ccccc2N1C(=O)CSc1nc(-c2ccccc2)cs1	2	14	/	/	/	/
COc1ccc2c(c1)C1C=CCC1C(c1cc3c(cc1Br)OCO3)N2 (configuration not stated)	/	/	0.2	0.3	70*	75*
CSc1nnc2c3ccccc3n(Cc3ccccc3)c2n1	6	-10	0.8	0.9	10	20

High-throughput results (PubChem BioAssay)
